HPGD block: qHTS Assay for Inhibitors of HPGD (15-Hydroxyprostaglandin Dehydrogenase) | 15-hydroxyprostaglandin dehydrogenase [NAD(+)] (Homo sapiens), P15428 | purified HPGD, NADH fluorescence kinetic, PGE2 substrate | Potency, µM, usual class: inhibitors | actives 4.3% (n = 150,000) | AID 894, 2007; active means well fitted inhibition curve with a large enough effect, not every such curve was filed as active; inconclusive means small, poorly fitted or top-dose-only effect, or another doubt; inactive means no such curve, though single readings can be large or run the other way
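20 nM HPGD preincubated 15 min at room temperature with compound in 50 mM Tris-HCl pH 8, 0.01% Tween 20. Started with 1 mM NAD+ and 30 uM prostaglandin E2; NADH fluorescence (360/450 nm) read 5 times over 30-s intervals, last minus first.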
GLA inh pH 4.5: qHTS Assay for Inhibitors of Human alpha-Galactosidase at pH 4.5. purified enzyme, 4-MU-alpha-Gal fluorescence, pH 4.5. activity change, negative = inhibition, % at 105 µM. Alpha-galactosidase A (Homo sapiens), P06280. 230,000 tested, under 10 active
aGal spleen mod: qHTS Assay for Inhibitors and Activators of Human alpha-Galactosidase From Spleen Homogenate; actives 0.008% (n = 240,000); Alpha-galactosidase A (Homo sapiens), P06280; AID 2107, 2009; Potency, µM (titrated, usually from 80 µM), hits mostly inhibitors; human spleen homogenate, 4MU-alpha-Gal fluorescence, 40 min
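Human spleen homogenate (1 ug) was the enzyme source, with 4-methylumbelliferyl-alpha-D-galactopyranoside (1 mM final) in pH 5.0 citrate buffer with 0.01% Tween-20. Compounds were titrated; after 40 min at 37C, NaOH/glycine stop, 4-MU fluorescence read; AC50 from Hill fits.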
12-hLO inh: qHTS Assay for Inhibitors of 12-hLO (12-human lipoxygenase). actives 0.12% (n = 150,000). Potency, µM (titrated, usually from 57.1 µM), usual class: inhibitors. Polyunsaturated fatty acid lipoxygenase ALOX12 (Homo sapiens), P18054. purified 12-hLO, xylenol orange hydroperoxide absorbance; further: nearly all actives have a fitted effect of over 55% in size
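Lipoxygenase turnover measured by absorbance at 573 and 405 nm after Fe-XO development. Human 12hLO 150 nM, arachidonate 40 uM, pH 7.0 Hepes buffer with detergent; 15 min compound preincubation, 30 min reaction.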
PNC inhibitor: High Content Assay for Compounds that inhibit the Assembly of the Perinucleolar Compartment; PC3M PTB-GFP, PNC prevalence imaging, 16 h; active compounds read low; activity change (PNC), negative = inhibition, % at 10 µM; actives 3.1% (n = 140,000); AID 2417, 2010;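 active means readout at or below -70, meaning at least 70% loss of cells showing the perinucleolar compartment, a nuclear body marking cancer cells; inconclusive means readout between -30 and a set limit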
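Read-out is percentage of cells bearing a perinucleolar compartment, from automated 20x imaging of fixed, Hoechst-stained PC3M PTB-GFP cells. Cells were seeded 4 h, then exposed 16 h to compound (23 nl of library stock) in duplicate plates.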
ALDH1A1 block: qHTS Assay for Inhibitors of Aldehyde Dehydrogenase 1 (ALDH1A1) | Aldehyde dehydrogenase 1A1 (Homo sapiens), P00352 | Purified ALDH1A1, NADH fluorescence, propionaldehyde substrate | Potency, µM (doses to about 75.3 µM), usual class: inhibitors | actives 7.3% (n = 220,000) | AID 1030, 2008; active means well fitted inhibition curve with a large enough effect, not every such curve was filed as active; inconclusive means small, poorly fitted or top-dose-only effect, or another doubt; inactive means no such curve, though single readings can be large or run the other way
Target sequence (P00352 whole entry, looked up): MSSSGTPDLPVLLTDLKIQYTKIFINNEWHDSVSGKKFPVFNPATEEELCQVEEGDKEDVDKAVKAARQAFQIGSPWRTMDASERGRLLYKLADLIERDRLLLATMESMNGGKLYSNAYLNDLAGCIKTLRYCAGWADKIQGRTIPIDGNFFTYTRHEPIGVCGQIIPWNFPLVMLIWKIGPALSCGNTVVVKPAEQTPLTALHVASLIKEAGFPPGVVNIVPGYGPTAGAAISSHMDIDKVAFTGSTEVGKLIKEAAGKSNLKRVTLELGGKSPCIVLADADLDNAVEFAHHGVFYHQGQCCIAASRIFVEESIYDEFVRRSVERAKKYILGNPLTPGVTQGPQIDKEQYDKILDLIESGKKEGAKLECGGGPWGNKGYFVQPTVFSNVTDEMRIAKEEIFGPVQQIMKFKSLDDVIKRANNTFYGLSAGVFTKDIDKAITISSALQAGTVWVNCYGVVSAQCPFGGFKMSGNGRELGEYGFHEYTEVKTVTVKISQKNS
Large screens that a line does not name were inactive. Shown are actives, neighbours in structure and some others; about 10% of the full set was active somewhere. Unless noted, the call rests on the fitted dose curve; in most records, active means well fitted curve in the direction sought with a large enough effect; inconclusive means small, poorly fitted or top-dose-only effect, or another doubt; inactive means no such curve, though single readings can be large; an effect the other way counts as inactive or inconclusive.

O=C(CSc1cccc2cccc(Cl)c12)OCC(=O)N1CCN(C(=O)c2ccco2)CC1	HPGD block inconclusive, ALDH1A1 block 11µM
NC(=S)N=Nc1c(O)n(CCCl)c2ccc(Br)cc12	none (no result: HPGD block, 12-hLO inh, PNC inhibitor)
S=c1nc[nH]c2c1sc1nc(-c3ccccc3)c3c(c12)CCCC3	ALDH1A1 block 2.5µM
CNc1ncncc1-c1ccc(C(=O)N(C)C)cc1	HPGD block inconclusive, ALDH1A1 block inconclusive (no result: PNC inhibitor)
Cn1c(Cn2nnc3ccccc32)nnc1SCC(=O)N1CCc2ccccc21	PNC inhibitor inconclusive, ALDH1A1 block 28.2µM
CS(=O)(=O)N(CC(=O)Nc1ccc(S(=O)(=O)N2CCCC2)cc1)c1ccccc1F	PNC inhibitor inconclusive
O=C(COC(=O)[C@@H]1CC(O)CN1S(=O)(=O)c1ccc2c(c1)OCCO2)Nc1ccccc1F (stereo not given in full)	none (no result: HPGD block, 12-hLO inh, PNC inhibitor)
Cc1ccc(NC(=O)CSc2nc3ccccc3c(=O)n2CCCC(=O)N2CCCC2)cc1	PNC inhibitor inconclusive, ALDH1A1 block inconclusive
CCOC(=O)CSc1nc2c(c(=O)[nH]c(=O)n2C)n1CCc1ccccc1	PNC inhibitor inconclusive, ALDH1A1 block inconclusive
COc1ccccc1Nc1nnc(SCc2cc(=O)n3cc(C)ccc3n2)s1	none
Cc1cc(C)c2cc(CN(Cc3nnnn3C3CCCCC3)CC3CCCO3)c(=O)[nH]c2c1 (stereo not given)	12-hLO inh inconclusive, ALDH1A1 block 4.5µM
Cc1c(CN(C)C)c2c(n1Cc1ccccc1)C(=O)c1ccc(Br)cc1-2	ALDH1A1 block 10µM
COc1ccc(N(CC(=O)Nc2ccc(C)cn2)S(=O)(=O)c2c(C)noc2C)cc1	PNC inhibitor -80
COc1ccc(C(=O)NC(=S)Nc2ccc(N3CCOCC3)c(Cl)c2)cc1[N+](=O)[O-]	HPGD block 8.91µM, 12-hLO inh inconclusive, PNC inhibitor -100.0
O=C(Nc1ccon1)c1sc2cc(F)ccc2c1Cl	PNC inhibitor -100
CN(C)c1ccc2c(-c3ccccc3)c3ccc(=[N+](C)C)cc-3oc2c1	none (no result: HPGD block, GLA inh pH 4.5, 12-hLO inh, PNC inhibitor, ALDH1A1 block)
O=C(Nc1ccc(F)cc1)c1ccc(COc2ccccc2)cc1	PNC inhibitor inconclusive
COC(=O)c1cccc(-c2ccc(/C=N/N3C(=O)C4C5C=CC(C6CC56)C4C3=O)o2)c1 (stereo not given)	ALDH1A1 block 14.1µM (no result: HPGD block, 12-hLO inh, PNC inhibitor)
O=C(COc1cccnc1[N+](=O)[O-])N1N=C(c2ccc(Cl)cc2)CC1c1ccco1 (stereo not given)	ALDH1A1 block 13µM (no result: HPGD block, 12-hLO inh, PNC inhibitor)
Cc1ccccc1C	none (no result: GLA inh pH 4.5, PNC inhibitor)
O=C(O)CC1(CC(=O)Nc2ccc3ccccc3n2)CCCCC1	none (no result: HPGD block, 12-hLO inh, PNC inhibitor, ALDH1A1 block)
O=C(CCS(=O)(=O)c1cccc2nsnc12)NC1CCCCC1	HPGD block 28.2µM, ALDH1A1 block inconclusive
CC1Cc2ccccc2N1C(=O)CSc1ccccc1 (stereo not given)	ALDH1A1 block 18µM
Cc1ccc(S(=O)(=O)Nc2ccccc2C(=O)c2ccc(C)c(C)c2)cc1	HPGD block inconclusive, ALDH1A1 block inconclusive (no result: GLA inh pH 4.5, aGal spleen mod, PNC inhibitor)
CCOCC(=O)Nc1ccc(F)c(F)c1	HPGD block 28.2µM
COc1ccc(C(=O)NC(=S)Nc2ccc(N3CCCC3)cc2)cc1	ALDH1A1 block 10µM (no result: HPGD block, 12-hLO inh, PNC inhibitor)
C=CCNC(=S)Nc1ccc(OC)c(S(=O)(=O)N2CCOCC2)c1	none (no result: HPGD block, 12-hLO inh, PNC inhibitor)
CCC(C)C(=O)Nc1nc2c(s1)C(=O)CC(C)(C)C2 (stereo not given)	PNC inhibitor -119, ALDH1A1 block 16µM
CC1CCCN(C(=O)c2cc(F)c(F)cc2Cl)C1 (stereo not given)	HPGD block 6.31µM, PNC inhibitor inconclusive

Screening data from PubChem.
